# Results reported in PubChem BioAssay.
# Activity calls are given as the source filed them. Unless noted, how the calls were made is not given here.
# Assays:
# [1] = compounds binding Alexa647 anti-His antibody – biochemical, small-molecule microarray, 635 nm fluorescence, artefact control for SMM control protein annotation, primary screen (AID 1128); conditions: higher = more signal;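 further: score merges feature fluorescence with signal-to-noise for each printed compound spot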
# [2] = system: Human papillomavirus type 1a E7 protein (residues 1-88); assay: HPV1a E7 small-molecule binders, primary screen, biochemical, small-molecule microarray, residues 1-88, 635 nm (AID 1129); conditions: small-molecule microarray binding, fluorescence 635 nm; higher = more signal
# [3] = target: Focal adhesion kinase 1 (Homo sapiens) (UniProt Q05397); assay: PTK2 protein binding on printed compound slides – biochemical, small-molecule microarray, 635/667 nm fluorescence, BSA, DTT, primary screen (AID 1130); conditions: 635 nm fluorescence, higher = more signal;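 further: composite of spot emission at 667 nm and signal to noise over triplicate slides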
# [4] = system: Fibrinogen (Alexa647-labelled); assay: Alexa647-fibrinogen binding to printed small molecules – biochemical, small-molecule microarray, 635/667 nm fluorescence, artefact control for SMM control-protein annotation, profiling panel (AID 1131); conditions: fibrinogen-A647 binding fluorescence, higher = more signal;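 further: z-score merges 667 nm fluorescence with per-spot signal-to-noise over triplicate slides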
# [5] = target: Follistatin (Homo sapiens) (UniProt P19883); assay: FST protein binding to printed compounds – biochemical, small-molecule microarray, 635/667 nm fluorescence, primary screen (AID 1132); conditions: 635 nm fluorescence, higher = more signal
# [6] = target: Fibroblast growth factor 2 (Homo sapiens) (UniProt P09038); assay: basic fibroblast growth factor binding to printed compounds – biochemical, small-molecule microarray, 635/667 nm fluorescence, primary screen (AID 1133); conditions: FGF2, fluorescence 635/667, higher = more signal
# [7] = JC-1 mitochondrial potential readout, lung cancer cells – cell-based, A549, JC-1 fluorescence, basal, 24 h, 100 nL, profiling panel (AID 1138); conditions: higher = more signal;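 further: A549 lung adenocarcinoma cells under basal conditions with no added stimulus; test concentration not given here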
# Lefty1 = Lefty1 protein binding to printed compounds – biochemical, small-molecule microarray, 635/667 nm fluorescence, primary screen (AID 1139); conditions: fluorescence 635/667, higher = more signal
# [8] = system: wheat germ agglutinin (Triticum aestivum), Alexa647-labelled; assay: Alexa647-WGA lectin binding to printed small molecules – biochemical, small-molecule microarray, 635/667 nm fluorescence, artefact control for SMM control-protein annotation, profiling panel (AID 1140); conditions: WGA-A647 binding, 635 nm fluorescence, higher = more signal;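 further: score merges 667 nm feature emission with signal to noise over triplicate slides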
# [9] = target: Luciferin 4-monooxygenase (Photinus pyralis) (UniProt P08659); assay: inhibition of purified Photinus pyralis luciferase – biochemical, luminescence, purified enzyme, 2006 set, primary screen (AID 1141); conditions: purified firefly luciferase, SteadyGlo luminescence, 30 min; higher = more signal, called active from +8 up or from −8 down;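 further: cell-free assay with purified firefly luciferase at 100 ng per well in PBS; test concentration not given here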
# [10] = system: Wnt5a (protein binding on small-molecule microarray); assay: small molecules binding Wnt5a protein – biophysical, small-molecule microarray, 635/667 nm fluorescence, primary screen (AID 1142); conditions: 635 nm fluorescence, higher = more signal;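 further: fluorescence read at 667 nm with signal to noise per printed feature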
# [11] = ATP-based viability of Huh7 replicon cells – cell-based, CellTiter-Glo luminescence, basal, 48 h, cytotoxicity control for HCV replication inhibitor project, primary screen (AID 1143); conditions: higher = more signal, called active from +8 up or from −8 down;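 further: Huh7 hepatoma cells carrying a hepatitis C replication reporter with no stimulus; test concentration not given here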
# [12] = Pseudomonas biofilm growth suppression – PAO1 strain, BacTiter-Glo luminescence, LB-PBS, primary screen (AID 1144); conditions: P. aeruginosa PAO1 biofilm, 12 h, higher = more signal
# [13] = basal CRE-LacZ reporter activity in PC12 – cell-based, unstimulated, primary screen (AID 1145); conditions: no forskolin, luminescence, 4.5 h, higher = more signal, called active from +8 up or from −8 down
# [14] = forskolin-driven CRE-LacZ activity in PC12 – cell-based, CRE-LacZ reporter, forskolin-stimulated, primary screen (AID 1146); conditions: luminescence, 4.5 h, higher = more signal, called active from +8 up or from −8 down;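 further: PC12 cells with 6xCRE LacZ reporter stimulated by forskolin 10 µM; beta-galactosidase reporter signal reflecting CREB driven transcription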
# [15] = target: Streptavidin (Streptomyces avidinii) (UniProt P22629); assay: compounds binding control protein streptavidin – biophysical, small-molecule microarray, 635/667 nm fluorescence, artefact control for SMM compound annotation, primary screen (AID 1147); conditions: higher = more signal;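 further: signal reflects streptavidin binding to arrayed compounds as a control protein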
# [16] = probe aInhba binding on compound microarray – biochemical, small-molecule microarray, 635/667 nm fluorescence, primary screen (AID 1148); conditions: higher = more signal;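 further: score merges 667nm spot fluorescence with signal-to-noise for antibody binding to printed compounds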
# Torsin-1A (Homo sapiens) [17] = target: Torsin-1A (Homo sapiens) (UniProt O14656); assay: TOR1A wild-type binding on microarray – cell lysate, small-molecule microarray, lysate, 635/667 nm, primary screen (AID 1149); conditions: COS7 hTOR1A-WT lysate, 635 nm fluorescence, higher = more signal
# Torsin-1A (Homo sapiens) [18] = target: Torsin-1A (Homo sapiens) (UniProt O14656); assay: torsin A mutant lysate binding on microarrays – cell lysate, small-molecule microarray, COS7 lysate, 635/667 nm fluorescence, primary screen (AID 1150); conditions: COS7 hTOR1A mutant lysate, 635 nm fluorescence, higher = more signal;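 further: score pools 667 nm emission and signal to noise measuring lysate protein binding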
# [19] = system: Sonic hedgehog protein (Shh); assay: Sonic hedgehog microarray binding compounds – biochemical, small-molecule microarray, 635/667 nm fluorescence, primary screen (AID 1151); conditions: 635 nm fluorescence, higher = more signal;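 further: Shh protein binding to compounds spotted on small-molecule microarray slides; score combines spot fluorescence intensity with signal-to-noise across triplicate slides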
# Streptavidin (Streptomyces avidinii), sequence (P22629 whole entry, looked up): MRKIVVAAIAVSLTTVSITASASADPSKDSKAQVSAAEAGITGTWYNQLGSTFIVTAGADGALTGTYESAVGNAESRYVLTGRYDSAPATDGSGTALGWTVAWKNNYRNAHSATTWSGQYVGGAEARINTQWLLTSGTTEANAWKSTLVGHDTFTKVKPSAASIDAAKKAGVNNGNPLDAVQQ
# Focal adhesion kinase 1 (Homo sapiens), sequence (Q05397 whole entry, looked up): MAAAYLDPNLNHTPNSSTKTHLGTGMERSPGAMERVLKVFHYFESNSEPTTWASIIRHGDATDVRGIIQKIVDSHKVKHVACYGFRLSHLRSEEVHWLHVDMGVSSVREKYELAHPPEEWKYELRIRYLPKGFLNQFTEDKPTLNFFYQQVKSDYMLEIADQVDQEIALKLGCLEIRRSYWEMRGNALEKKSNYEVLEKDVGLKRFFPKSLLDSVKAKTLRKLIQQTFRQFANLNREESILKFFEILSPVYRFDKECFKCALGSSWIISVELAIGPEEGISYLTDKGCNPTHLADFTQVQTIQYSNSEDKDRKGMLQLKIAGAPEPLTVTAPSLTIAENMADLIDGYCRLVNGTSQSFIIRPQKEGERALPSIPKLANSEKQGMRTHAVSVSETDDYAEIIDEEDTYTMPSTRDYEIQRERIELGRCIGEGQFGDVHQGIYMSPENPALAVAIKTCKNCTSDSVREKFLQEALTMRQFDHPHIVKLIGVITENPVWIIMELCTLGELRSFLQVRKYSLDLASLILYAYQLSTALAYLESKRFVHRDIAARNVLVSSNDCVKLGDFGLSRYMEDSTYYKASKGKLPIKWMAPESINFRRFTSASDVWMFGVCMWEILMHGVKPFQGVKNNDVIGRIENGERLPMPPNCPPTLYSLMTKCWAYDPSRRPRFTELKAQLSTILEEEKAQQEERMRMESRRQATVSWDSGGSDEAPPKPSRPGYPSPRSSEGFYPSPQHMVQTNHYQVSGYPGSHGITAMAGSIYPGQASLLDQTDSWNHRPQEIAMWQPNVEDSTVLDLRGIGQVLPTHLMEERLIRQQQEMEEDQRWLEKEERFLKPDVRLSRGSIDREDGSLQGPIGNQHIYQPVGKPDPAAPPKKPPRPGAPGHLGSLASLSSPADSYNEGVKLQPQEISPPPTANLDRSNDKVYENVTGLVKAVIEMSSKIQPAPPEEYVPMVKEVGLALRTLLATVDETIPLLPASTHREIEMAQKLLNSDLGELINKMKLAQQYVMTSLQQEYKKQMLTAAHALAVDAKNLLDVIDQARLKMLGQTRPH
# Luciferin 4-monooxygenase (Photinus pyralis), sequence (P08659 whole entry, looked up): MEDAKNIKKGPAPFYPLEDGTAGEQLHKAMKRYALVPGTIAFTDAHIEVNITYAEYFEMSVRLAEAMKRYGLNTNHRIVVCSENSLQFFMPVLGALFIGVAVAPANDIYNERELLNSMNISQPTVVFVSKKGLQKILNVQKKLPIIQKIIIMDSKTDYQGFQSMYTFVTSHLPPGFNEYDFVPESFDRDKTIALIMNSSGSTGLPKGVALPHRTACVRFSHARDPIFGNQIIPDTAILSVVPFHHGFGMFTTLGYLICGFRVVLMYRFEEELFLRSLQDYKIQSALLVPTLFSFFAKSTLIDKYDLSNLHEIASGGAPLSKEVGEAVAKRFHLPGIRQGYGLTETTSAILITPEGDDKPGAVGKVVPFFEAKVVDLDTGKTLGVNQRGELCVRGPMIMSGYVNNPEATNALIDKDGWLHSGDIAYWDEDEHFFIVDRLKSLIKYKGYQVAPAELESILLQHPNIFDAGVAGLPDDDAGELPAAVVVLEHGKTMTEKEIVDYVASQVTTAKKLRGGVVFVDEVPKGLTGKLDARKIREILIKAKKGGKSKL
# Torsin-1A (Homo sapiens), sequence (O14656 whole entry, looked up): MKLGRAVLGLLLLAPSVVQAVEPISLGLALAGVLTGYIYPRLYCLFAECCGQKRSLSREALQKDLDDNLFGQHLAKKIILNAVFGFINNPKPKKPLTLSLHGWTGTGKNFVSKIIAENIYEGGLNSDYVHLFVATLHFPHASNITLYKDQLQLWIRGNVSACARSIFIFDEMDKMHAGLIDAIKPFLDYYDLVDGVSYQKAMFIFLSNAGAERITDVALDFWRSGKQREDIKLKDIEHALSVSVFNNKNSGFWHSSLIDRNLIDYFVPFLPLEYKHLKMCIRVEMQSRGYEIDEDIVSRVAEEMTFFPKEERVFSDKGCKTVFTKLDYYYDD
# Follistatin (Homo sapiens), sequence (P19883 whole entry, looked up): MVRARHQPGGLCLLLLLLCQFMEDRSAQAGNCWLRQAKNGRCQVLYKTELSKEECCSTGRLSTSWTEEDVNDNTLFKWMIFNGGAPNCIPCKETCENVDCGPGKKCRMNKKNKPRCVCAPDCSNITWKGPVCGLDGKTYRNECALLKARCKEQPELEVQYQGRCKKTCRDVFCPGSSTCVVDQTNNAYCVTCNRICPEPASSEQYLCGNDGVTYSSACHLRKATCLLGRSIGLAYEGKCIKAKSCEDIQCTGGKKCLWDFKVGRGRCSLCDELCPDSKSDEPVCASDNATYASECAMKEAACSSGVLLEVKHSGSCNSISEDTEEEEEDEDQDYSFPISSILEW
# Fibroblast growth factor 2 (Homo sapiens), sequence (P09038 whole entry, looked up): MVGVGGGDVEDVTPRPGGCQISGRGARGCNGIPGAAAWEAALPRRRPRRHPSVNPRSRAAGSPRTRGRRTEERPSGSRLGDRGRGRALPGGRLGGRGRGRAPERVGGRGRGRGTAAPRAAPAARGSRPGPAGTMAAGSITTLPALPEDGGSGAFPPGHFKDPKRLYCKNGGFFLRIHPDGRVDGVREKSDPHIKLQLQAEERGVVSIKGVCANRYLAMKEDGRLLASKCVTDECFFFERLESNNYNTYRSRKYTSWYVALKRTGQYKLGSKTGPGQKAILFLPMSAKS
SMILES,composite z-score [1],composite z-score [2],composite z-score [3],composite z-score [4],composite z-score [5],composite z-score [6],z-score [7],composite z-score (Lefty1),composite z-score [8],z-score [9],composite z-score [10],z-score [11],z-score [12],z-score [13],z-score [14],composite z-score [15],composite z-score [16],composite z-score (Torsin-1A (Homo sapiens) [17]),composite z-score (Torsin-1A (Homo sapiens) [18]),composite z-score [19]
O=C1O[C@@H](c2ccccc2)[C@@H](c2ccccc2)N2[C@@H](c3ccc(O)cc3)[C@]3(C(=O)Nc4ccc(C#CC5=CCCCC5)cc43)[C@@H](C(=O)N3CCN(c4ncccn4)CC3)[C@H]12,0.567,1.19,1.24,0.811,1.22,1.1,-0.367,0.68,0.262,0.745 (inactive),0.326,-3.76 (inactive),-1.07 (inactive),-1.14 (inactive),-0.286 (inactive),0.448,0.0633,0.6,0.836,1.21
C[C@H]1C2=C3C(CC[C@H]4C(OCc5ccc(F)cc5C(F)(F)F)OC[C@](C)([C@@H]34)N(C(=O)OC(C)(C)C)C2)C2COC(=O)OCC21 (stereo not given in full),2.42,1.16,1.46,0.96,0.856,-1.5,1.75,-0.225,0.792,1.85 (inactive),0.163,-1.13 (inactive),-0.318 (inactive),0.201 (inactive),0.796 (inactive),1.29,0.0992,0.639,0.988,-0.789
CC(C)(C)N1CC=CC23O[C@@H]4C=CCOC(=O)[C@@H]4[C@H]2C(=O)N(CCCO)[C@@H]3C1=O (stereo not given in full),-1.08,-1.21,-0.595,-1.79,-1.79,-1.28,-0.908,-1.34,-1.13,-0.11 (inactive),-0.56,-1.97 (inactive),0.0204 (inactive),0.321 (inactive),0.0029 (inactive),-1.48,-0.317,0.213,-0.0267,-0.471
COC(=O)[C@@]1(Cc2ccc(OC)cc2)[C@H]2c3cc(C(=O)N(C)C)n(Cc4ccccc4)c3C[C@H]2CN1C(=O)c1ccccc1,3.25,1.14,0.649,-0.228,-0.0192,-0.825,2.63,-0.244,0.578,0.84 (inactive),-0.0424,-3.07 (inactive),-0.784 (inactive),-0.764 (inactive),0.592 (inactive),0.707,0.0882,-0.0982,0.14,-1.21
C=C(CCCC)C(=O)CC[C@@H](OC(=O)c1cccnc1)c1ccccc1OCCO,-0.349,-0.107,-0.0523,0.48,0.865,1.34,1.24,1.56,0.058,-0.511 (inactive),0.047,-1.55 (inactive),-0.325 (inactive),4.16 (inactive),1.04 (inactive),-0.368,-0.128,0.417,0.781,1.76
NC(=O)NCC#Cc1ccc2c(c1)[C@]1(C(=O)N2)[C@H](C(=O)O)[C@H]2C(=O)O[C@H](c3ccccc3)[C@H](c3ccccc3)N2[C@@H]1c1ccccc1OCCO,1.18,0.866,0.129,0.809,1.03,0.836,0.246,1.2,1.16,-4.72 (inactive),0.697,-1.95 (inactive),-1.26 (inactive),0.0384 (inactive),0.143 (inactive),1.1,0.374,0.712,0.651,1.41
[N-]=[N+]=NCc1ccccc1[C@H]1OC(c2ccc(OCCCO)cc2)=N[C@@]1(CCS(=O)(=O)c1ccccc1)C(N)=O,2.08,1.18,0.238,1,1.18,1.26,-1.14,-0.456,1.16,-3.95 (inactive),0.524,-0.0602 (inactive),0.456 (inactive),-0.678 (inactive),0.237 (inactive),1.8,0.182,1.87,1.76,-0.384
COCCOC(=O)N1C(=O)[C@@]2(c3cc(C#CC4(O)CCCCCC4)ccc31)[C@H](C(=O)N1CCCCCCC1)[C@H]1C(=O)O[C@H](c3ccccc3)[C@H](c3ccccc3)N1[C@@H]2c1ccc(OCCO)cc1,2.68,1.24,1.13,0.95,1.49,1.77,-1.18,1.7,1.09,-2.13 (inactive),1.19,-3.66 (inactive),0.629 (inactive),0.623 (inactive),-0.532 (inactive),2.63,1.85,1.25,1.8,2.17
COc1c(C)cc(-c2cc3c(c(Cc4ccccc4)n2)[Si](C(C)C)(C(C)C)OC3)cc1C,0.0134,-0.006,0.212,0.0295,0.308,0.0273,0.0666,0.708,-0.063,0.674 (inactive),0.0025,0.428 (inactive),0.602 (inactive),-0.0848 (inactive),-0.47 (inactive),0.169,-0.128,-0.0914,-0.105,0.513
CCN(CC)c1ccc(N2CC=CC34O[C@@H]5/C=C\CCC(C)OC(=O)C5[C@H]3C(=O)N(CCO)[C@@H]4C2=O)cc1 (stereo not given in full),2.08,-0.204,0.235,-1.45,-0.69,-0.734,0.431,-0.171,0.144,-0.801 (inactive),-0.442,-1.33 (inactive),0.655 (inactive),0.195 (inactive),-0.295 (inactive),-0.21,-0.0774,-1.12,-1.25,0.414
